Data published in PubChem BioAssay (NCI).
Compounds without any hit were thinned out: in the full panel of roughly 83,000, 20% have a hit.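 Interpretation: 100, growth as untreated; towards 0, rising growth inhibition; 0, no net growth; 0 to -100, cell death. Compounds scoring below 10 were considered active.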 Activity calls are given as the source filed them.

Columns and labels:
Test in all cases: NCI-60 one-dose screen, 48 h (100 = growth as untreated, 0 = no growth, -100 = all killed)
Conditions in all cases: 10 µM unless noted
[1] = system: DU-145 prostate
[2] = system: K-562 leukemia
[3] = system: MALME-3M melanoma
[4] = system: MDA-MB-231 breast
[5] = system: SF-268 CNS
[6] = system: SF-539 CNS
[7] = system: UACC-257 melanoma
[8] = system: M14 melanoma
[9] = system: HCT-15 colon
[10] = system: HT29 colon
[11] = system: SNB-75 CNS
[12] = system: SNB-19 CNS
[13] = system: U251 CNS
[14] = system: PC-3 prostate
[15] = system: SK-MEL-5 melanoma
[16] = system: UACC-62 melanoma
[17] = system: LOX IMVI melanoma
[18] = system: SK-MEL-28 melanoma
[19] = system: RXF 393 renal
[20] = system: SF-295 CNS

Measured: growth

Cc1[nH]n(C(=S)Nc2nc3cc(Cl)c(F)cc3s2)c(=O)c1N=Nc1ccc(F)c(Cl)c1
active: [7] -34.2%
inactive: [1] 154% | [2] 89.5% | [3] 139% | [4] 93.5% | [5] 90% | [6] 108% | [8] 114% | [9] 101% | [10] 112% | [11] 86% | [12] 89.7% | [13] 95.9% | [14] 98.1% | [15] 93.1% | [16] 92.8% | [17] 99% | [18] 106%

COc1ccc(/C=C(/C(=O)N2CCCCC2)c2cc(OC)c(OC)c(OC)c2)cc1
inactive: [2] 11% | [4] 41.5% | [5] 50.1% | [20] 14.1% | [7] 75% | [9] 26.8% | [12] 32% | [13] 26% | [14] 12.4% | [15] 26.8% | [16] 36.5% | [17] 36.5% | [18] 54.1%
active: [1] 9.17% | [19] -1.64% | [6] -10.5% | [8] -6.93% | [10] 5.67% | [11] -15.6%

O=C(/C=C1\C(=O)N(Cc2ccc([N+](=O)[O-])cc2)c2ccccc21)c1ccc(OCCN2CCCCC2)cc1
active: [1] -35.3% | [2] -35.2% | [4] -60.8% | [19] -90.7% | [5] -35.4% | [6] -84.6% | [7] -4.94% | [8] -59.4% | [9] -80.6% | [10] -89.3% | [13] -46.5% | [14] -52.3% | [16] -74% | [17] -82.7% | [18] -51%
inactive: [20] 49.7% | [11] 22.3% | [12] 57.9% | [15] 33.9%

Cc1cc(CSc2ccc(Cl)cc2)ccc1N
inactive: [1] 88.5% | [2] 99.6% | [4] 61.9% | [19] 105% | [5] 70% | [20] 101% | [6] 62.9% | [7] 108% | [8] 101% | [9] 98.3% | [10] 106% | [11] 87.3% | [12] 84.3% | [13] 78.6% | [14] 76.5% | [15] 103% | [16] 90.5% | [17] 98.6% | [18] 111%

N#Cc1ccc(NC2c3ccccc3CC2O)cc1 (stereo not given)
inactive: [1] 110% | [2] 90.4% | [4] 114% | [19] 89.6% | [5] 115% | [20] 114% | [6] 102% | [7] 125% | [8] 106% | [9] 101% | [10] 110% | [11] 91.5% | [12] 109% | [13] 113% | [14] 98.8% | [15] 102% | [16] 99.1% | [18] 109%

CCOC(=O)C1=NN(c2ccccc2)C2=NC(=O)/C(=C\c3cn(-c4ccccc4)nc3-c3cc4ccccc4o3)C(=O)N12
inactive: [1] 109% | [2] 74.9% | [4] 78.7% | [19] 124% | [5] 105% | [20] 108% | [6] 114% | [7] 102% | [8] 101% | [9] 101% | [10] 98% | [11] 94.7% | [12] 89.5% | [13] 99.4% | [14] 88.2% | [15] 94.3% | [16] 82.3% | [17] 95.9% | [18] 110%

O=C1c2cc([N+](=O)[O-])ccc2-c2cc(Cl)c(NC(=O)C(F)(F)F)cc21
inactive: [1] 112% | [2] 88.6% | [4] 109% | [19] 87.5% | [5] 107% | [20] 111% | [6] 95.4% | [7] 128% | [8] 110% | [9] 95.4% | [10] 108% | [11] 91.1% | [12] 106% | [14] 94.8% | [15] 100% | [16] 101% | [18] 106%

COc1cc(Cn2ccc3c2-c2oncc2CC3)cc(OC)c1
active: [11] -16%
inactive: [1] 43.7% | [2] 24.9% | [4] 44.1% | [19] 54.6% | [5] 50% | [20] 24.2% | [6] 19.6% | [7] 53.4% | [8] 12.7% | [9] 27.2% | [10] 14.9% | [12] 43.7% | [13] 42.4% | [14] 57.9% | [15] 13.9% | [16] 38.3% | [17] 40.1% | [18] 48.9%

COc1ccc(/C=C2\SC(=O)N(Cc3cc(=O)oc4ccc(OC)cc34)C2=O)cc1
inactive: [1] 91.3% | [2] 54.2% | [4] 83.1% | [19] 110% | [5] 88.8% | [20] 82.7% | [6] 89.6% | [7] 100% | [8] 92.7% | [9] 89.9% | [10] 95.8% | [11] 74.3% | [12] 87% | [13] 98.9% | [14] 93.1% | [15] 87.4% | [16] 66.3% | [17] 85.7% | [18] 95.1%

NCCCOc1cc2ccccc2cc1C(=O)Nc1ccc(Cl)cc1OC(=O)c1cc2ccccc2cc1OCCCN
active: [1] -97% | [2] -37.5% | [3] -70.7% | [19] -86.4% | [5] -80.5% | [20] -76.2% | [6] -89.6% | [8] -86.7% | [9] -82.2% | [10] -94.9% | [11] -86.5% | [12] -61.5% | [13] -93.6% | [14] -93% | [15] -96.1% | [16] -71.1% | [17] -86.7% | [18] -89.3%

CCCCCN1CCN(C(CC(=O)c2ccccc2)C(=O)c2ccccc2)CC1 (stereo not given)
inactive: [1] 69.1% | [2] 11.2% | [3] 50.4% | [19] 111% | [5] 91.5% | [20] 105% | [6] 110% | [7] 107% | [8] 97.6% | [9] 94.5% | [10] 96.4% | [11] 100% | [13] 92.6% | [14] 92.6% | [15] 106% | [17] 82.8% | [18] 119%

COc1ccc(CN2C(=O)/C(=C\C(=O)c3ccc(OCCN4CCCCC4)cc3)c3ccccc32)cc1
inactive: [1] 66% | [4] 84.8% | [19] 61.7% | [5] 82.7% | [20] 91.5% | [6] 86.4% | [7] 99% | [8] 72.1% | [11] 83.8% | [12] 84% | [13] 80% | [14] 81.4% | [15] 90.9% | [16] 73.5% | [18] 91.5%
active: [2] 2.32% | [9] 7.62% | [10] 8.95% | [17] 8.81%

O=C(/C=C/c1c[nH]c2ccccc12)c1cc2ccccc2o1
inactive: [1] 95.6% | [2] 37.2% | [4] 84.6% | [19] 114% | [5] 80.6% | [20] 91% | [6] 82.1% | [7] 98.4% | [8] 84.2% | [9] 83.3% | [10] 98.9% | [11] 92% | [12] 96.2% | [13] 98.2% | [14] 75.6% | [15] 102% | [16] 87.6% | [17] 91.7% | [18] 96.6%

N=c1c2c(=O)n3c(nc2nc2sc4ccc(Cl)cc4n12)-c1ccccc1Sc1ccccc1-3
inactive: [1] 38.4% | [2] 19.8% | [19] 38.2% | [5] 42.2% | [6] 27.2% | [7] 29.9% | [8] 21.6% | [9] 13.6% | [10] 26.8% | [11] 18.6% | [12] 30.5% | [13] 24.7% | [14] 11.2% | [17] 24.2% | [18] 29.3%
active: [4] 7.92% | [20] 5.48% | [15] -2.17% | [16] -26%

O=S(=O)(O)c1ccc2c(c1)Sc1cc(S(=O)(=O)O)ccc1O2
inactive: [1] 116% | [2] 100% | [4] 101% | [19] 116% | [5] 112% | [20] 103% | [6] 117% | [7] 108% | [8] 107% | [9] 113% | [10] 106% | [11] 93.2% | [12] 103% | [13] 102% | [14] 99.2% | [15] 112% | [16] 96% | [17] 99.7% | [18] 106%

COc1ccc(OC)c(Cn2cc3c(c2)-c2oncc2CC3)c1
active: [20] -8.86% | [6] -7.35% | [8] 4.07%
inactive: [1] 52% | [2] 14.7% | [4] 42% | [19] 36.7% | [5] 57.5% | [7] 60.5% | [9] 31.1% | [10] 22.3% | [12] 50.6% | [13] 37.8% | [14] 45.5% | [15] 20% | [16] 53% | [17] 35.4% | [18] 50.1%

COc1cccc(Cn2cc3c(c2)-c2oncc2CC3)c1
inactive: [1] 11.3% | [2] 13.6% | [5] 37.6% | [7] 73.1% | [8] 12.5% | [9] 18.7% | [11] 25.2% | [12] 39.4% | [13] 31.7% | [14] 27.4% | [16] 46.2% | [17] 34.7% | [18] 51.9%
active: [4] 5.68% | [19] 8.73% | [20] -29.1% | [6] -7.13% | [10] 9.25% | [15] 6.37%
